Measured values: the supplement of paper PMC10681739

Tests used:
ETS1 [1] = target: T1, ETS1 (UniProt P14921); assay: ETS1 binding intensity (PBM fluorescence), ETS1 alone (arbitrary fluorescence units); higher = stronger binding; conditions: ETS1 concentration 1 nM; RUNX1 concentration 0 nM
T1 sequence: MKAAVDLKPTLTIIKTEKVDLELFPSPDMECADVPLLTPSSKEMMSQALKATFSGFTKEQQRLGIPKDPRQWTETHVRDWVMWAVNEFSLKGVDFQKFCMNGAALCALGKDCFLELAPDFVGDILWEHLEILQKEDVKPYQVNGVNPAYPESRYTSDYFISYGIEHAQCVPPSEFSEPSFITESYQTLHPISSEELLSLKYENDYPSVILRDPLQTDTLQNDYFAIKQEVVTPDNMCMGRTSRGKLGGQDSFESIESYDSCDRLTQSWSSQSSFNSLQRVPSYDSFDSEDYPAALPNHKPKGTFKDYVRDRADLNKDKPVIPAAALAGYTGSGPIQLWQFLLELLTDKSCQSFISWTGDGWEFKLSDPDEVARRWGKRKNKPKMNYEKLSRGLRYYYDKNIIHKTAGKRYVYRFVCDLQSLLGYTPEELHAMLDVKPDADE

RUNX1 [2] = target: RUNX1 (UniProt Q01196); assay: RUNX1 binding intensity (PBM fluorescence), RUNX1 alone (arbitrary fluorescence units); higher = stronger binding; conditions: RUNX1 concentration 2 nM; ETS1 concentration 0 nM
Description: (§1)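 Cooperative gcPBM on 36-bp genomic probes with neighbouring ETS1 and RUNX1 sites. Recombinant human RUNX1 (2 nM) was incubated alone or with ETS1 (25 nM) and detected with anti-RUNX1 antibody plus Alexa488 secondary. Values are medians over 4 replicate spots; the RUNX1+ETS1 data were normalised to the RUNX1-only data. The probes sit in constant array flanks that are not printed.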

ETS1 [3] = target: T1, ETS1; assay: ETS1 binding intensity (PBM fluorescence) in presence of RUNX1, normalised to ETS1-only experiment (arbitrary fluorescence units); higher = stronger binding; conditions: ETS1 concentration 1 nM; RUNX1 concentration 25 nM
RUNX1 [4] = target: RUNX1 (UniProt Q01196); assay: RUNX1 binding intensity (PBM fluorescence) in presence of ETS1, normalised to RUNX1-only experiment (arbitrary fluorescence units); higher = stronger binding; conditions: RUNX1 concentration 2 nM; ETS1 concentration 25 nM
Description: as §1
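Wherever RUNX1 binding intensity (PBM fluorescence) in presence of ETS1, normalised to RUNX1-only experiment is given: Full-length recombinant human ETS1 or RUNX1 bound to double-stranded 36-bp genomic probes on microarrays, detected by protein-specific primary antibody and Alexa488 secondary, spot fluorescence as median of four replicate spots.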
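Wherever RUNX1 binding intensity (PBM fluorescence), RUNX1 alone is given: Full-length recombinant human RUNX1 bound to double-stranded 36-bp genomic probes on a high-density microarray, scored as Alexa488 fluorescence per spot via anti-RUNX1 antibody, median of four replicate spots.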

RUNX1, sequence (Q01196 whole entry): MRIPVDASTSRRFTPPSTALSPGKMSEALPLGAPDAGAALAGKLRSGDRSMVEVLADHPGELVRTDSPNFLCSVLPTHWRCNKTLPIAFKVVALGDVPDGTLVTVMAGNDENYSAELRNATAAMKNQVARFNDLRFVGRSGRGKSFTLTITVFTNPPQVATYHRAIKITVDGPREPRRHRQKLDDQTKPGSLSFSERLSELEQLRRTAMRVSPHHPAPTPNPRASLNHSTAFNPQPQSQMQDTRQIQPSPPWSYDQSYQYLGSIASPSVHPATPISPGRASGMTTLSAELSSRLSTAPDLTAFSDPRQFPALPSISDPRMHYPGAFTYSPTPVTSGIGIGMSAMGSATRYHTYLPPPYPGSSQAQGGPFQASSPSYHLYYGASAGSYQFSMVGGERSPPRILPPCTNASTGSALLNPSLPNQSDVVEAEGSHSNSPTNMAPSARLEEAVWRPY

Sequence	ETS1 binding intensity (ETS1 [1])	RUNX1 binding intensity (RUNX1 [2])	ETS1 binding intensity (ETS1 [3])	RUNX1 binding intensity (RUNX1 [4])
AAGTTCTTCCGGGTCTGCAGTCTGTGGTGTGTTTGC	478	810	422	1710
GGGCAGGCCGGATGTGGGAGACCACAAAGCCCAAGG	5360	820	27500	9010
GGACGCCGCCGGAAGCGCGACCCGCACTCCCGGTAG	3650	794	3500	1260
GCATTGTGCTTCCGCTCGGGGAAAGACCGCTTACGG	789	851	911	1590
TGTCTTCAGGAAGTGTAGCAGGTGTTGAGGTCAAGC	900	703	998	914
GGAGGAAGAGGAGGATGTGGTGAGCCGCTCCCCGCC	923	782	1870	1260
AGTCCTGCCCACTTCCTGCCGCAAGAGAAATCCACT	1930	1250	3260	9180
CAACAACCGGAAGTGGGGCGGGCCGCAGTACCCGCC	14900	701	15800	3010
TGGAAGAGGGCAGGAAGTGTTGTGGTCACTCCCACC	4450	856	28900	1530
GCCCAGGGAAGCACTTCCTGCGGGGCGCGGTGCAGC	1030	744	1270	1500
AGGCCCCGCCCCTTCCGCCCACAGAGCCCGCCACTT	779	1100	1000	1730
TGAGCACTGAGCACTTCCTGTGGCTTCTGAAGCTCC	1860	797	2040	1310
CAGCTAGCCGGAAGAAGCTGCGGCGACAGCGTCCTG	1690	759	2110	1020
GGCATTCACTTCCGGTCTGGGGCCTGCGGCGGCGGC	18600	793	19400	2260
CTACGACTTCCGTGATGCCTTGCGGTTGCTGTAGCC	524	2700	1380	8450
GGGGGAGTTTTCGGAAGCGCTAACCGCGTTGGGGCC	365	860	874	954
CGAAACGCGTTCCCCGGAAACCGCGCCCGGCTCCGA	1810	763	3230	1090
AAGGCAAACAGGAAATCATAACCACAAACCAGGAAC	2960	2880	25500	21700
CTGGTTTCATTTCCGGGTGCGGCTTCTGTCATAAAG	1900	924	2350	2460
TTACTGCCGGAACTTGGGACCTTTGTAACCACGTCT	524	768	586	875
GCCGGTGAGGGCGGAAGTGGTAAGACTGACGTGTCC	6840	709	8740	2490

Sequence	ETS1 binding intensity (ETS1 [1])	RUNX1 binding intensity (RUNX1 [2])	ETS1 binding intensity (ETS1 [3])	RUNX1 binding intensity (RUNX1 [4])
TGGTGGCTATTTCCTCTCCCGCTGTGGTCCCTGGAG	563	728	535	1470
AAATCCACTCAGAGGAAACCACAGGCCTGGCCCAGC	365	1300	622	1690
GCTAAGAGCAGGAAATGATCTGGGAACCACCATCAC	2690	719	3070	918
CAGGCACACATCCGGGAGCGGCCTGCGCCGCAAGGC	608	773	661	1560
GATGCTCTAACAGGAAGTGGGTTAAGGAGCTGCACT	12200	673	14100	2390
ACTTACTTCCCGACGTCACAGCCACCGAAACCACAG	468	1410	464	2090
AACAAACCGGATGGGGTTCCCACCCGCAATCTTGTC	1700	830	4570	1970
GACCAGGAAACGGGGCGTGGCGGCCGCCGTGGTTAC	449	806	485	857
AGCCACATCCTGGACAAAAGCTGTGGTCTAGTAACC	430	911	556	2020
CATAGGAAGTGCTCAGCTCTCCTCCACCGCAAGTTT	452	806	2190	879
AACAGCTTCCGGCACGGGGGCTGTGGTTGTGTTGGA	670	790	1130	1530
CTACTTTCCGGTCAACGCGGCCTGCGGTACCACCTC	438	1160	720	2720
CACTGATTAAGAGGAAGTGTGTGTGGTTATTACCGT	1980	804	8330	1170
CCAACTTTTGAGGGATGTGGTTACGTTTTCTAGATC	366	1410	1440	1620
GACCACTTCCTTTCTGTGTTTTGTGGTTTCACAACT	555	2430	1650	9060
CTCCTTCCTGTGTGTTACTCTTAAAAACCACAGAGG	519	1230	1780	3040
GCGCCGGTGACGGAAGTGCGGTGTTGAGCGCCGGCG	2430	758	3070	1300
GGTTTCGCTTCCGGGTTAGGCGGCCGCAGAAGCGTA	947	790	1340	1980
TATCACATCCTGCCGGACAAAAAGGCCAAACCACCT	536	919	473	1850
GTGGCGAAAGTGCGGATGCGAAACCGCTGGCTCGGC	587	782	1060	881
